Compound activity: PubChem BioAssay, National Center for Advancing Translational Sciences (NCATS)
Tau FP inhib: blocks human tau fibril formation measured by polarization; hit rate 0.39% among 280,000; AID 1468; K18 P301L tau heparin fibrillization, Alexa594 FP, 6 h; Potency, µM (titrated, usually from 57.7 µM), for inactives: top-dose activity, negative = inhibition, actives largely listed as inhibitors; also: potency is read from the fitted curve at half-maximal effect; nearly all actives have a fitted effect of over 55% in size
Target sequence (P10636 561-689 P618L limits assumed): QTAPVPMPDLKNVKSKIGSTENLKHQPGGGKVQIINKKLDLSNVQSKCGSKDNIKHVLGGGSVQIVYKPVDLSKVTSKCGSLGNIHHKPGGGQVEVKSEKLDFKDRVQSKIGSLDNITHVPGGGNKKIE
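FP of Alexa 594-tau after heparin (20 uM) induction. Substrate: human K18 P301L, 15 uM unlabeled, 0.24 uM labeled. Buffer 100 mM sodium acetate pH 7. 6 hr, 37 C.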
Tau ThT inhib: inhibitors of human tau fibril formation, thioflavin T binding. P10636. recombinant tau K18 P301L, heparin-induced fibrillization, ThT fluorescence. Potency, µM (series often up to 57.4 µM), for the others: at the highest dose activity, negative = inhibition, most hits filed as inhibitors. hit rate 2.1% among 270,000; also: potency is read from the fitted curve at half-maximal effect; nearly all actives have a fitted effect of over 55% in size
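Tau K18 P301L fragment (15 uM unlabeled plus 0.24 uM Alexa 594-labeled) in 100 mM sodium acetate pH 7 with compound, fibrillization induced by 20 uM heparin for 6 hr at 37 C. Thioflavin T (30 uM) added, fluorescence read after 1 hr (ex 450, em 510 nm).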
Tau fluor counter: counter-screen for tau fibril formation inhibitors; AID 1463; tau K18 P301L (four-repeat tau fragment) Alexa594 fluorescence, heparin fibrillization; Potency, µM (titrated, usually from 57.7 µM), for inactives: at the highest dose activity change, negative = decrease; hit rate 0.93% among 280,000; also: potency is read from the fitted curve at half-maximal effect; nearly all actives have a fitted effect of over 55% in size
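Human K18 P301L tau (15 uM unlabeled plus 0.24 uM Alexa 594-labeled, final) in 100 mM sodium acetate pH 7 was mixed with compound and 20 uM heparin and incubated 6 hr at 37 C.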
FBPA coupling cs: coupling enzyme interference in Giardia aldolase counter-screen. hit rate 0.67% among 290,000. coupling enzyme system counterscreen, AmpLite Red fluorescence. activity change, negative = inhibition, % at 58.2 µM, hits read low; in the data active = activity change below about -30%
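Counterscreen of the coupled detection system alone, without aldolase: glyceraldehyde-3-phosphate coupling enzymes plus AmpLite Red readout. Compounds at 57.5 uM final, 10 min RT preincubation, 20 min RT reaction, fluorescence 525/598 nm.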
The depositor's hits bear a star; ? = inconclusive; / = not tested or not shown; [ ] = dose if it differs, or a comment. Compounds with a hit are over-represented: about 2.7% of the library has one in this group of screens. Unless noted, calls follow the shape of the dose curve; as a rule, active = well fitted curve in the direction sought with a large enough effect; inconclusive = small, poorly fitted or top-dose-only effect, or another doubt; inactive = no such curve, though single readings can be large; an effect the other way counts as inactive or inconclusive. % is scaled to controls: 0 for no effect and ±100 for the full control effect.

SMILES	Tau FP inhib	Tau ThT inhib	Tau fluor counter	FBPA coupling cs
Cc1ccc(NC(=O)N2CC=C(c3c[nH]c4ccccc34)CC2)cc1Cl	-10%	6.3µM*	14µM*[quencher]	/
O=C1CSC(=S)N1N1C(=O)c2cccc([N+](=O)[O-])c2C1=O	?	13µM*	-25%	-14
CCC(C)n1c(NC(=O)c2ccccc2)c(C#N)c2nc3ccccc3nc21 (configuration not stated)	8%	?	-15%	-49*
CCc1ccc(NC(=O)CSc2nc3nc(C)cc(C)n3n2)cc1	-5%	-3%	-7%	/
COc1cc(-n2c(=O)c3ccccc3n(Cc3cccc(Cl)c3)c2=O)cc(OC)c1OC	-2%	-12%	-11%	/
Cc1[nH]c(=O)c(C#N)cc1-c1ccc2nccn2c1	-5%	6%	-2%	3
COc1ccc(NC(=O)Nc2nnc(-c3ccccc3SCc3ccccc3)s2)cc1	?	-6%	3.5µM*[quencher]	0
Cc1ccc(NC2=C(CC(=O)O)C(c3ccc(F)cc3)N(c3ccc(C)cc3)C2=O)cc1 (configuration not stated)	0%	-12%	5%	/
COC(=O)NC(c1ccccc1)C(C(=O)OC)C(=O)OC (configuration not stated)	-17%[11.6 µM]	-8%[11.5 µM]	-12%[11.6 µM]	-31*
Nc1ccccc1Sc1nc2ccccc2[nH]1	?	28µM*	28µM*[quencher]	-1
Cn1ccnc1C(=O)c1cccc([N+](=O)[O-])c1	8%	-4%	-1%	0
CC(N=Cc1cc([N+](=O)[O-])ccc1O)c1ccccc1 (configuration not stated)	-7%	1%	7%	8
CCO/C(=C/c1sc2ccc(OC)cc2[n+]1CCCS(=O)(=O)[O-])CC	-13%	-8%	-4%	1
Cc1[nH]nc(-c2ccc(O)cc2O)c1Oc1ccccc1	18%	-22%	14µM*[quencher]	1
C/C(=N\Nc1ccc([N+](=O)[O-])cc1)c1ccc(N)cc1	-4%	6%	1%	0
COc1ccc(NC(=O)c2cc3c(-c4ccc(OC)c(OC)c4)nn(C)c3s2)cc1OC	-2%	?	3.5µM*[quencher]	0
CCC(/C=C1\Sc2ccc(OC)cc2N1CC)=C\c1sc2ccc(OC)cc2[n+]1CCCS(=O)(=O)[O-]	?	3.5µM*	0.79µM*[fluorescent]	0
COc1cc2nc(N3CCN(C(=O)[C@@H]4COc5ccccc5O4)CC3)nc(N)c2cc1OC	/	/	/	-1
CCOC(=O)C1=C(C)N(c2ccc(OC)cc2)C(=O)/C1=C\c1cccs1	?	?	-16%	0
COC(=O)C1=C(C(=O)OC)SC(=C2C(=S)C(C)(C)N(C(=O)CC(C)C)c3ccccc32)S1	?	1.1µM*	?	4
COc1ccc(-c2nn(C)c3sc(C(=O)NCc4ccco4)cc23)cc1OC	7%	13%	9%	0
CCCC[C@]12Cc3cc(OC)c(OC)cc3C(O1)c1c(cc(-c3ccccc3)oc1=O)O2	/	/	/	-1
COc1ccc(Nc2ccc(Nc3ccc(OC)cc3)nn2)cc1	6%	?	-25%	2
COC(=O)C1C2CC3c4[nH]c5cc(OC)ccc5c4CCN3CC2CC(OC(=O)c2cc(OC)c(OC)c(OC)c2)C1OC (configuration not stated)	7%	?	?	-19
CC(=O)N1CCN(c2ccc(C(N)=O)cc2[N+](=O)[O-])CC1	-7%	-17%	-8%	0
SMILES	Tau FP inhib	Tau ThT inhib	Tau fluor counter	FBPA coupling cs
CC(C)CCNC(=O)Nc1ccc2c(c1)N(Cc1ccccc1)C(=O)c1ccccc1S2	14µM*	10%	-24%	/
CCCNC(=O)OC[C@@H]1O[C@H](CCO/N=C\[C@@H](OC)[C@H](C)/C=C\CC(=O)OC)C=C[C@@H]1Oc1ccc(OC)cc1	5%[11.6 µM]	-7%[11.5 µM]	-14%[11.6 µM]	5
COC(=O)[C@H]1[C@H]2C[C@@H]3c4[nH]c5cc(OC)ccc5c4CCN3C[C@H]2C[C@@H](OC(=O)c2ccc(N)cc2)[C@@H]1OC	-4%	14µM*	?	2
O=C(c1cccs1)N1CCN(c2ncc(Br)cn2)CC1	-14%	-27%	-18%	5
O=C(c1ccc(Br)s1)N(Cc1cccnc1)c1nc2ccc(F)cc2s1	-7%	3%	-5%	/
N#CC1=C(N)OC2=C(CCC/C2=C/c2ccoc2)C1c1ccoc1 (configuration not stated)	?	28µM*	-21%	-6
[O-]/C(=C(\C(=S)Nc1cccc2ccccc12)[n+]1ccccc1)c1ccc(Cl)s1	5%	7%	8%	-39*
Nc1nc(N)c(S(=O)(=O)c2ccccc2)c(Nc2ccc(Br)cc2)n1	32µM*	-9%	?	/
COc1cc2cc3c(N)c(C(=O)Nc4sc(C)c(C)c4C#N)sc3nc2cc1OC	8%	5µM*	-27%	-10
O=C(N/N=C/c1ccc(O)c(O)c1)c1ccc(CSc2cccc3cccnc23)cc1	12%	?	22µM*[quencher]	-2
Cc1ccc(N=Nc2c(=O)[nH]n3c(C)cc(C)nc23)cc1	-5%	20µM*	-12%	-1
CCn1c(SCC(=O)Nc2sc3c(c2C#N)CCCC3)nnc1-c1ccco1	-4%	-10%	-1%	-40*
COc1cc(/C=C2\SC(=O)N(c3ccc(Cl)cc3)C2=O)cc([N+](=O)[O-])c1O	3%	18µM*	?	1
COc1ccccc1NC(=O)Nc1nn(C)c2cccc(N(C)C)c12	12%	/	?	-34*
CCN1C(=O)S/C(=C/c2cn(C)c3ccccc23)C1=O	-3%	10%	8%	1
C/C(=N\NC(N)=S)c1ccc(-n2ccnc2)cc1	-3%	?	0%	8
CCOC(=O)N1CCc2c(sc3c2c(=O)n(Cc2ccccc2)c(=O)n3CC(=O)Nc2ccc(F)cc2)C1	10µM*	8%	?	/
Oc1ccc2ccccc2c1C1Nc2cccc3cccc(c23)N1	-2%	28µM*	14µM*[quencher]	-10
COc1cc(-c2cccs2)cc(=O)c2c(C)oc(C)c12	?	25µM*	-19%	-8
Cc1ccc(C)c(S(=O)(=O)c2nnn3c2nc(NC2CCCC2)c2sccc23)c1	-20%	6%	?	/
CC1CCC2C(=O)N3C(CCC(C)C3c3ccc(-c4ccco4)cc3)C(=O)N2C1c1ccc(-c2ccco2)cc1 (configuration not stated)	-3%[11.6 µM]	-12%[11.5 µM]	0%[11.6 µM]	0
